# In PubChem BioAssay AID504915 (The Scripps Research Institute Molecular Screening Center, 2011):
# Some of the results follow. A number with no mark means an inactive call. The source made the active and inactive calls. Cut-off read from the data, not from the text of the source: active = activation above about 17%; inactive = the rest.
# Biological target: 5-hydroxytryptamine receptor 5A (Homo sapiens) (UniProt P47898)
# Assay: HTR5A agonists, retest of hits, confirmation, cell-based, luminescence (AID 504915);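 note: 0% = cells with vehicle only and 100% = full reference agonist response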
# Settings: HTR5A agonist cell assay, at 9.3 µM, hits give high values
# Chain of 5-hydroxytryptamine receptor 5A (Homo sapiens) (P47898 whole entry, looked up): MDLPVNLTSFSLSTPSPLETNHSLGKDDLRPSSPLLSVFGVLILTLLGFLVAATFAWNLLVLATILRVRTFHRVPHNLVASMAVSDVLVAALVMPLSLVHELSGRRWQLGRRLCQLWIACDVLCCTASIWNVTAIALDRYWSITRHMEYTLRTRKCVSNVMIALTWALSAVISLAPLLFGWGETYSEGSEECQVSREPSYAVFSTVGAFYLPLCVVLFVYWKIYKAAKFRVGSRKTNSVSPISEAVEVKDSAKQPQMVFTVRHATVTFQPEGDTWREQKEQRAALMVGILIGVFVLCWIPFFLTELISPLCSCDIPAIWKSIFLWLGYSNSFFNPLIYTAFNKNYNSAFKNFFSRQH
row,SMILES,activation
1,Cc1ccc(-c2csc(SCC(=O)Nc3cc(C)on3)n2)cc1,2.91%
2,CC1CCN(S(=O)(=O)c2nnc(NC(=O)COc3ccccc3F)s2)CC1,-0.56%
3,COc1ccc2[nH]cc(CCN3C(=O)c4ccc(C(=O)O)cc4C3=O)c2c1,-2.36%
4,CC(=O)COc1ccc2c(-c3ccccc3)cc(=O)oc2c1,4.18%
5,O=C(Nc1ccc(C(=O)N2CCOCC2)cc1)Nc1cccc(C(F)(F)F)c1,43.1% (active)
6,CC(=O)N1CCN(c2ccccc2NC(=S)NC(=O)c2cc3ccccc3o2)CC1,4.36%
7,CN(c1ccccc1)S(=O)(=O)c1cc(C(=O)N2CCN(c3ncccn3)CC2)ccc1Cl,-3.34%
8,COc1cc2c(-c3ccc4c(c3)OCO4)c(-c3ccsc3)oc(=O)c2cc1OC,-0.88%
9,Cc1ccc(C(=O)N/C(=C/c2ccco2)C(=O)NCCc2c[nH]c3ccccc23)cc1C,-0.29%
10,CC(=O)c1c(C)[nH]c(C(=O)OCC(=O)Nc2c(C)cccc2C)c1C,1.01%
11,CNC(=S)N/N=C/c1ccc(OCc2ccccc2)c(Br)c1,0.4%
12,COC(=O)c1cc(S(=O)(=O)N2CCN(c3cc(C)ccc3C)CC2)c[nH]1,0.19%
13,CCOc1ccc(NC(=O)Nc2cc(C)on2)cc1,-2.78%
14,CCn1nc(C(=O)OCC(=O)N2c3ccccc3CC2C)c2ccccc2c1=O (centres undefined),-1.95%
15,CCCN(CCc1ccccc1)C1CCc2c(O)cccc2C1 (centres undefined),37.2% (active)
16,CCCOc1ccc(C(=O)C(CCC(CNCC)C(=O)c2ccc(OCCC)cc2)CNCC)cc1 (centres undefined),-4.56%
17,COc1ccc(/C=C(\C#N)c2c[nH]c3ccccc23)cc1,0.48%
18,COc1c(Cl)cc(C(=O)Nc2ccc(Cl)cn2)cc1Cl,4.5%
19,COc1ccc(C(=O)O/N=C(\N)Cc2ccc(Cl)cc2Cl)cc1OC,10.9%
20,O=C(CC1Nc2ccccc2NC1=O)Nc1ccccc1 (centres undefined),3.07%
21,C/C(=N\NC(=O)CNc1cccc2ccccc12)c1ccc(Br)s1,1.77%
22,Cc1cccc2sc(N(CCCN(C)C)C(=O)CCS(=O)(=O)c3ccccc3)nc12,5.39%
23,CCC(C)NC(=O)CCCc1ccccc1 (centres undefined),0.89%
24,Cc1oc2c(F)c(F)c(F)c(F)c2c1S(=O)(=O)Nc1cccc(C(F)(F)F)c1,-4.5%
